# Data reported in PubChem BioAssay (NCATS).
# Results filed as inconclusive are left out. Entries that show only a call come without a potency. Active and inactive are the calls of the source. Calls follow the shape of the dose curve; as a rule, active = well fitted curve in the direction sought with a large enough effect; inconclusive = small, poorly fitted or top-dose-only effect, or another doubt; inactive = no such curve, though single readings can be large; an effect the other way counts as inactive or inconclusive.
# Tests used:
# [1] = qHTS for Inhibitors of the Aldehyde Dehydrogenase Family (ALDH1A2, ALDH1A3, ALDH2, ALDH3A1) (AID 2061307); also: nearly all actives have a fitted effect of over 50% in size; as to potency: test system not described further here; potency is read from the fitted curve at half-maximal effect
# [2] = biological target: Aldehyde dehydrogenase, mitochondrial (Homo sapiens) (UniProt P05091); assay: qHTS for Inhibitors of the Aldehyde Dehydrogenase Family (ALDH2) Primary screen (AID 2061308); also: nearly all actives have a fitted effect of over 55% in size; also: potency is read from the fitted curve at half-maximal effect
# [3] = biological target: Retinaldehyde dehydrogenase 3 (Homo sapiens) (UniProt P47895); assay: qHTS for Inhibitors of the Aldehyde Dehydrogenase Family (ALDH1A3) Confirmatory screens (AID 2061311); also: nearly all actives have a fitted effect of over 60% in size; also: potency is read from the fitted curve at half-maximal effect
# [4] = biological target: Retinaldehyde dehydrogenase 3 (Homo sapiens) (UniProt P47895); assay: qHTS for Inhibitors of the Aldehyde Dehydrogenase Family (ALDH1A3) Primary screen (AID 2061315)
# [5] = biological target: Aldehyde dehydrogenase 1A1 (Homo sapiens) (UniProt P00352); assay: qHTS for Inhibitors of the Aldehyde Dehydrogenase Family (ALDH1A1) Confirmatory screens (AID 2061316); also: nearly all actives have a fitted effect of over 65% in size; also: potency is read from the fitted curve at half-maximal effect
# [6] = biological target: Retinal dehydrogenase 2 (Homo sapiens) (UniProt O94788); assay: qHTS for Inhibitors of the Aldehyde Dehydrogenase Family (ALDH1A2) Confirmation screens (AID 2061314); also: nearly all actives have a fitted effect of over 65% in size; also: potency is read from the fitted curve at half-maximal effect
SMILES,Potency [1],Potency [2],Potency [3],Potency [4],Potency [5],Potency [6]
CN(C)[C@H]1CCN(c2cccc(Nc3nn4c(=O)c5ccccc5nc4s3)c2)C1,inactive,inactive,3.18 µM (active),inactive,5.04 µM (active),–
O=C([C@@H]1CCCN(c2ccc3[nH]c(C4(n5cc(Cl)cn5)CC4)nc3n2)C1)N1CCCC1,inactive,inactive,inactive,inactive,inactive,–
N#Cc1c(-c2cccc(Cl)c2)no[n+]1[O-],12.7 µM (active),8.91 µM (active),–,inactive,–,5.04 µM (active)
Nc1ccccc1OC1=NS(=O)(=O)c2ccccc21,inactive,2.51 µM (active),–,inactive,–,inactive
O=C(c1cccs1)c1nonc1C(=O)c1cccs1,inactive,inactive,–,inactive,–,–
O=C(CN1C(=O)N/C(=C\c2cn(-c3cccc(C(=O)O)c3)cn2)C1=O)Nc1ccccc1Cl,inactive,inactive,–,inactive,inactive,inactive
O=C(NCCCCc1ccccc1)C1CCN(c2nc(-c3ccc(Br)cc3)cs2)CC1,3.57 µM (active),inactive,–,inactive,8.96 µM (active),inactive
CN(C)CCCNC(=O)c1ccc(-c2cnc3c(O)cccc3c2)cc1,inactive,inactive,–,inactive,–,inactive
CN1CCN(c2ccc(Nc3nn4c(=O)c5ccccc5nc4s3)cc2)CC1,inactive,inactive,–,inactive,12.7 µM (active),14.2 µM (active)
CSc1ccc(-c2cnc(N3CCC(C(N)=O)CC3)s2)cc1,3.18 µM (active),inactive,–,inactive,–,–
COc1ccc(S(=O)(=O)N2CCN(S(=O)(=O)c3ccc4c(c3)OCCO4)CC2)cc1,inactive,inactive,–,inactive,–,–
